Data taken from the antibiotic and cytotoxicity screens of Wong et al. (2023).
About 3,300 (8.5%) of roughly 39,000 compounds were called active. The entries come from a sample that favours actives as a whole.

test system: HepG2; experiment: cytotoxicity call (relative viability < 0.9); conditions: 10 µM

SMILES	cytotoxicity call
C[C@@H]1CCCCO[C@H](CN(C)S(=O)(=O)c2ccc(F)cc2)[C@@H](C)CN([C@H](C)CO)C(=O)c2cc(NC(=O)Nc3ccc(F)cc3)ccc2O1	inactive
COc1ccc(S(=O)(=O)Nc2ccc3c(c2)C(=O)N([C@@H](C)CO)C[C@@H](C)[C@@H](CN(C)C(=O)Nc2c(C)noc2C)OCCCC[C@H](C)O3)cc1	inactive
Cc1ccc(S(=O)(=O)N[C@@H](Cc2ccccc2)C(=O)NCCCn2cc(CN3C(=O)COC[C@H]3c3ccccc3)nn2)cc1	inactive
C[C@@H]1CN([C@H](C)CO)C(=O)Cc2cc(NC(=O)Nc3ccc(F)cc3)ccc2O[C@H]1CN(C)Cc1ccc(-c2ccccc2)cc1	active
C[C@@H]1CCCCO[C@H](CN(C)Cc2ccccc2)[C@H](C)CN([C@H](C)CO)C(=O)c2cc(NC(=O)Nc3ccccc3)ccc2O1	inactive
C[C@@H]1CN([C@H](C)CO)C(=O)c2cccc(NC(=O)c3nc4ccccc4s3)c2O[C@@H]1CN(C)S(=O)(=O)c1cn(C)cn1	inactive
O=C1CCNc2cc3ccccc3cc21	active
Cc1ccc2c(c1)c1nc3ccccc3nc1n2Cc1ccccc1	inactive
CC(C)NC(=O)Nc1cccc2c1O[C@@H](CN(C)Cc1ccc(Oc3ccccc3)cc1)[C@@H](C)CN([C@@H](C)CO)C2=O	inactive
C[C@@H]1CN([C@@H](C)CO)C(=O)c2cc(NC(=O)CCCN(C)C)ccc2O[C@@H]1CN(C)Cc1ccc(C(=O)O)cc1	inactive
C[C@@H]1CCCCO[C@@H](CN(C)Cc2ccc(C(F)(F)F)cc2)[C@@H](C)CN([C@H](C)CO)C(=O)c2cc(NC(=O)Nc3ccc4c(c3)OCO4)ccc2O1	inactive
C[C@H](CO)N1C[C@H](C)[C@@H](CN(C)Cc2ccc(Cl)c(Cl)c2)Oc2ccc(NC(=O)C3CCCCC3)cc2C1=O	inactive
C[C@@H]1CN([C@H](C)CO)C(=O)c2cc(NC(=O)CCCN(C)C)ccc2O[C@@H]1CN(C)Cc1ccc(Oc2ccccc2)cc1	active
c1ccc([C@@H]2CCC[C@H](c3ccccc3)S2)cc1	inactive
C[C@H]1CN([C@@H](C)CO)C(=O)c2cccc(NC(=O)C3CCOCC3)c2O[C@H]1CN(C)C(=O)NC1CCCCC1	inactive
C[C@H]1CN([C@@H](C)CO)C(=O)c2cccc(NC(=O)CCCCCC(=O)Nc3ccccc3N)c2O[C@H]1CN(C)CC1CCCCC1	inactive
C[C@H](CO)N1C[C@H](C)[C@H](CN(C)Cc2ccccc2C(F)(F)F)OCc2ccccc2-c2c(n(C)c3ccccc23)C1=O	inactive
COc1ccc(NC(=O)Nc2ccc3c(c2)CC(=O)N([C@@H](C)CO)C[C@H](C)[C@H](CN(C)Cc2ccc(Oc4ccccc4)cc2)O3)cc1	active
C[C@@H]1CCCCO[C@H](CN(C)S(=O)(=O)c2ccc(Cl)cc2)[C@H](C)CN([C@H](C)CO)C(=O)c2cc(NS(=O)(=O)c3ccc(Cl)cc3)ccc2O1	active
NNS(=O)(=O)c1ccc(Cl)cc1	inactive
COc1ccc(NC(=O)Nc2ccc3c(c2)C(=O)N([C@@H](C)CO)C[C@@H](C)[C@@H](CN(C)Cc2ccc(Cl)c(Cl)c2)OCCCC[C@H](C)O3)cc1	inactive
Cc1noc(C)c1S(=O)(=O)N(C)C[C@@H]1Oc2ccc(NC(=O)NC(C)C)cc2CC(=O)N([C@@H](C)CO)C[C@H]1C	inactive
Cc1ccc(S(=O)(=O)N2C[C@@H](O)COC[C@@H]3O[C@@H](CC(=O)NCc4ccc5c(c4)OCO5)CC[C@H]32)cc1	inactive
C[C@@H]1CCCCO[C@H](CN(C)S(=O)(=O)c2ccccc2)[C@@H](C)CN([C@H](C)CO)C(=O)c2cc(NC(=O)Nc3ccc(C(F)(F)F)cc3)ccc2O1	active
C#CC1(O)CCC2C3CCC4=CC(=O)CCC4C3CCC21CC (stereo unspecified)	inactive

SMILES	cytotoxicity call
C[C@H](CO)N1C[C@H](C)[C@@H](CN(C)S(=O)(=O)c2ccc(F)cc2)Oc2ncc(Br)cc2C1=O	inactive
COc1ccccc1C(=O)Nc1ccc2c(c1)C(=O)N(C)[C@@H]1CC[C@H](CC(=O)NCc3ccc(Cl)c(Cl)c3)O[C@H]1CO2	inactive
COc1cccc(S(=O)(=O)Nc2ccc3c(c2)[C@H]2C[C@H](CC(=O)NCc4ccccc4F)O[C@@H](CO)[C@H]2O3)c1	inactive
C[C@@H]1CCCCO[C@@H](CN(C)C(=O)c2ccccc2)[C@H](C)CN([C@H](C)CO)C(=O)c2cc(NS(=O)(=O)c3ccccc3)ccc2O1	inactive
CC(C)NC(=O)N(C)C[C@@H]1Oc2ccc(NC(=O)CCCN(C)C)cc2C(=O)N([C@H](C)CO)C[C@@H]1C	inactive
CC(=O)OCC1=C(C(=O)O)N2C(=O)[C@@H](NC(=O)CSc3ccncc3)[C@H]2SC1	inactive
C[C@@H]1CN([C@@H](C)CO)C(=O)c2cc(NC(=O)NC3CCCCC3)ccc2O[C@@H](C)CCCCO[C@H]1CN(C)Cc1ccc(C(F)(F)F)cc1	active
C[C@@H]1CN([C@@H](C)CO)C(=O)Cc2cc(NC(=O)Cc3ccccc3)ccc2O[C@@H]1CN(C)Cc1ccc(Cl)c(Cl)c1	active
CC(C)NC(=O)N(C)C[C@@H]1OCCCC[C@@H](C)Oc2ccc(NC(=O)C3CCCCC3)cc2C(=O)N([C@H](C)CO)C[C@H]1C	inactive
COc1ccc(NC(=O)N(C)C[C@H]2Oc3ccc(NC(=O)Nc4cccc5ccccc45)cc3C(=O)N([C@@H](C)CO)C[C@@H]2C)cc1	inactive
Cc1noc(C)c1NC(=O)Nc1ccc2c(c1)CC(=O)N([C@H](C)CO)C[C@@H](C)[C@@H](CN(C)Cc1ccc(C(=O)Nc3ccccc3N)cc1)O2	inactive
C[C@@H]1CCCCO[C@@H](CN(C)S(=O)(=O)c2cccs2)[C@H](C)CN([C@@H](C)CO)C(=O)c2cc(NS(=O)(=O)c3cn(C)cn3)ccc2O1	inactive
COc1ccc(S(=O)(=O)Nc2cccc3c2O[C@@H](CN(C)S(=O)(=O)c2ccc(F)cc2)[C@H](C)CN([C@@H](C)CO)C3=O)cc1	inactive
CC[C@H](C)n1ncn(-c2ccc(N3CCN(c4ccc(OC[C@H]5CO[C@](Cn6cncn6)(c6ccc(Cl)cc6Cl)O5)cc4)CC3)cc2)c1=O	inactive
COc1ccc([C@@H](N)c2ccncc2)cc1	inactive
C[C@H](CO)N1C[C@H](C)[C@@H](CN(C)C(=O)Nc2cccc3ccccc23)OCCCC[C@H](C)Oc2ccc(NC(=O)c3ccccc3)cc2C1=O	inactive
C[C@H](CO)N1C[C@H](C)[C@H](CN(C)S(=O)(=O)c2ccc(Cl)cc2)Oc2ccc(NC(=O)Nc3cccc4ccccc34)cc2CC1=O	active
CCc1cc(C(N)=O)c(N)s1	inactive
COc1ccc(COC[C@]23NC(=O)N(C(=O)c4ccccc4)[C@H](c4ccccc4O2)[C@H]3CO[Si](C)(C)C(C)(C)C)cc1	inactive
COC(=O)[C@H](Cc1ccc(-n2cc(-c3cccc(/C=C/C(=O)NO)c3)nn2)cc1)N1CC2=C[C@H]([C@@H](O)Cc3ccccc3)n3c(=O)n(C)c(=O)n3[C@@H]2[C@@H](C2CC2)O1	active
C[C@@H]1CN([C@H](C)CO)C(=O)Cc2cc(NS(C)(=O)=O)ccc2O[C@@H]1CN(C)S(=O)(=O)c1cn(C)cn1	inactive
CCCNC(=O)N1C[C@@H](O)COC[C@H]2O[C@@H](CC(=O)NCCCN3CCOCC3)CC[C@@H]21	inactive
CC(C)NC(=O)N(C)C[C@@H]1Oc2ncc(-c3ccc(C(=O)N(C)C)cc3)cc2C(=O)N([C@H](C)CO)C[C@@H]1C	inactive
COc1ccc(NC(=O)N(C)C[C@@H]2OCCCC[C@H](C)Oc3ccc(NS(=O)(=O)c4ccc(OC)cc4)cc3C(=O)N([C@H](C)CO)C[C@@H]2C)cc1	inactive
CC(O)C(N)C(=O)O (stereo unspecified)	inactive
